# Data: the supplement of paper PMC3334620
# In all, about 33,000 sequences were measured (“E-score (-0.5 to 0.5)”: median about -0.054, highest 2% from about 0.39 on). The sample holds the highest values, similar sequences and a random draw of the others, so the mix is not that of the screen.
# Biological target: Ylr278c (UniProt Q05854)
# Assay: PBM E-score (8-mer binding enrichment) (E-score (-0.5 to 0.5)); higher = stronger / more preferred TF binding
# Conditions: protein concentration: 200 nM; construct: GST-DNA-binding domain
# Protocol: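 Universal 'all 10-mer' protein binding microarrays (Agilent AMADID 015681) probed with GST-tagged S. cerevisiae TFs (full-length or DBD) made by in vitro transcription/translation (PURExpress), about 100-200 nM. Bound TF was detected with fluorescent anti-GST. Each ungapped 8-mer (which stands for itself and its reverse complement) is scored by the PBM enrichment score (E-score), a modified Wilcoxon-Mann-Whitney statistic from -0.5 to +0.5, computed with the Universal PBM Analysis Suite. Scale: above 0.35 generally sequence-specific binding.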
# Chain of UniProt Q05854 (Q05854 whole entry): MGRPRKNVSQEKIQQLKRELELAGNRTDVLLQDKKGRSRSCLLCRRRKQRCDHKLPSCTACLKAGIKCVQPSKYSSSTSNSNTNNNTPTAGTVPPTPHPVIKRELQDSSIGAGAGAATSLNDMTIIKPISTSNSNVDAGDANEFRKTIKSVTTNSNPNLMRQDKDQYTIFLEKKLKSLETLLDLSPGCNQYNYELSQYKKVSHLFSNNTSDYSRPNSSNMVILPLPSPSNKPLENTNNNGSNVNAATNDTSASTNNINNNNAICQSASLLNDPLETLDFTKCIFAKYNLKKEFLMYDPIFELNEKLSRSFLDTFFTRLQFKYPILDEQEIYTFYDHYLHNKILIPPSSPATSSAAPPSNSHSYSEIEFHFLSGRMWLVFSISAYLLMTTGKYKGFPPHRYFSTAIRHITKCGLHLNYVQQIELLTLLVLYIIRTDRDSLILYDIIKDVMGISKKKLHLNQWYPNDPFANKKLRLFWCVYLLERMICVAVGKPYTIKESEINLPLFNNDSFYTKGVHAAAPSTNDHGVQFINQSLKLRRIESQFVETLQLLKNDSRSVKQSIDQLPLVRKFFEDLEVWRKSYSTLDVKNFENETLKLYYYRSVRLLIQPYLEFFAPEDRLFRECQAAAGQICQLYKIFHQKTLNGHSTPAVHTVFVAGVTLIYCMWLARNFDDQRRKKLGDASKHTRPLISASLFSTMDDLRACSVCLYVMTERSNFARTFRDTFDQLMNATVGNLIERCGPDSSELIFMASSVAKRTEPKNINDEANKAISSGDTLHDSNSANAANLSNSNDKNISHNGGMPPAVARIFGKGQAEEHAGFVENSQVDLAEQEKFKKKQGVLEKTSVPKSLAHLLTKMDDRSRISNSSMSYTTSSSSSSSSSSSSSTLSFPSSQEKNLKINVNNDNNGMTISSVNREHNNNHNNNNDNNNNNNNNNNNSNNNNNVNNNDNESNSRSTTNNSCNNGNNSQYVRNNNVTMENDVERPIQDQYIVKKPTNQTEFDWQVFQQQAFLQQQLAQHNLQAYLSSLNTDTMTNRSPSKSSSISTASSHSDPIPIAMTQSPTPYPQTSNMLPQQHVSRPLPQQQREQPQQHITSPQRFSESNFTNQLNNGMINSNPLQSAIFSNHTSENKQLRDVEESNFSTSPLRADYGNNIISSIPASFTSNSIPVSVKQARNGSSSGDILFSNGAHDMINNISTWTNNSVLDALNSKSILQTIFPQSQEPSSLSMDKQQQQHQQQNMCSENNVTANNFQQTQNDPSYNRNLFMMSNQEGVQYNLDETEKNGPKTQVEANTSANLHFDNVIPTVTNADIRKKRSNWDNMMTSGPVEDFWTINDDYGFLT
row,Sequence,PBM E-score
1,AATGGGCC,0.0902
2,TCGCGGAA,0.342
3,ACCTAGAG,-0.141
4,AATCGGGA,0.231
5,ATTGTCCA,-0.113
6,AGCGGAAT,0.385
7,ATCCGCAC,0.299
8,CGTCTGGA,-0.166
9,CGGAATAC,0.423
10,GTAGGGCA,-0.038
11,AACTCGGT,0.00153
12,GACCCGGC,0.184
13,ACACCGTA,0.102
14,GACGGAAA,0.35
15,CATTCAAG,-0.154
16,ACACAAGA,-0.0979
17,GGCCGGTA,0.261
18,AGGACATA,-0.278
19,CGGAACTA,0.422
20,ACGATTTA,0.0466
21,GAATCCGC,0.259
22,CATCTTTA,-0.0964
23,CATCCGGG,0.3
24,CCGCCCCG,0.42
25,ACTCGGAA,0.398

row,Sequence,PBM E-score
1,CTGATCTC,-0.0675
2,AAAGAGTG,-0.158
3,CTCCGCGC,0.429
4,CGCCGGAA,0.432
5,ATCAAGAC,-0.00757
6,ACACTCCC,0.00682
7,CCGGTAAG,0.337
8,TCGGGAAA,0.35
9,AGTCGGGG,0.282
10,CTCCGACA,0.438
11,ACTCCTGC,0.165
12,TATGTAAA,0.0517
13,GAGGGAGA,-0.145
14,CCGCTCCA,0.064
15,ACACGGAG,0.419
16,AATCTCCC,0.0563
17,CCGGACCC,0.391
18,AACCCGAT,0.29
19,ATGGATGC,-0.0459
20,GGGACGGA,0.369
21,GGGAGCTA,-0.0279
22,AGCGGAGC,0.381
23,CCGCCCCC,0.168
24,ATCCGAAA,0.368
25,CAACCCCG,0.397

row,Sequence,PBM E-score
1,CATCCCGG,0.342
2,AGCTCGGA,0.322
3,ATTGACCA,-0.196
4,CGGAGTGC,0.438
5,ACGTCCGA,0.346
6,CCGGAGAA,0.489
7,CTCCGATC,0.46
8,CTGGAGTC,-0.0908
9,ACCCGGAG,0.46
10,AATTAACA,-0.128
11,CTCCGGTC,0.455
12,AATTCCAA,-0.00843
13,CAGGGGGC,-0.125
14,AAACCGGT,0.204
15,CGACTATA,-0.0135
16,AGGCGGGG,0.221
17,AGCCTGGC,-0.226
18,GAGCGCCC,0.00794
19,TATACCAA,-0.101
20,AACCCCCG,0.26
21,ACTCCGCG,0.462
22,CATCTCCC,0.216
23,AATTCCAT,0.0569
24,CCCGGAAC,0.4
25,CTTTCATC,-0.135

row,Sequence,PBM E-score
1,ATCCGAAG,0.301
2,CTAAAGAC,-0.12
3,ACGCCGGA,0.432
4,ATGAGCCC,-0.138
5,ATCCGACG,0.367
6,CTCTGACC,-0.148
7,GCGGACAA,0.398
8,TAAAGACA,-0.186
9,ATACTCCG,0.487
10,AATGGGTG,-0.0286
11,CGCCGCCG,0.362
12,CAGGAACG,-0.153
13,ATCGGCGG,0.42
14,AACTTCTG,-0.197
15,TGGTTCAA,-0.118
16,TAGATAAA,-0.0204
17,TACCCGTA,-0.0475
18,ATGGCTGA,-0.344
19,ATTCCCCC,0.162
20,GTGTCGCA,0.00208
21,AAGGAAGC,-0.162
22,CTCATGGC,-0.0203
23,GATTCTAC,0.107
24,CCGCGGAC,0.429
25,CGGATGTC,0.4

row,Sequence,PBM E-score
1,GAGACTAC,0.0263
2,TACCAGGA,-0.0496
3,AAGTAGGA,-0.313
4,GGTTGATA,-0.0138
5,ACGCGAAC,-0.00887
6,GGTAGAAA,-0.0702
7,CCGGGAGC,0.228
8,GTCCGATA,0.414
9,CTCCGAAA,0.477
10,CCGGACCG,0.426
11,TCACTCCA,-0.0238
12,ATCTGACG,-0.134
13,GACGGCAC,0.0236
14,ACGGAGAG,0.336
15,CCCTCCAA,-0.119
16,CCCGCCGA,0.334
17,CCCCGGAC,0.388
18,CGGACGAA,0.332
19,GGCTCCCA,-0.145
20,CAGGGCCG,0.181
21,GCCATCGC,-0.0776
22,ATTCGGAA,0.36
23,AGGAGGTA,-0.0558
24,ACGACACC,0.0263
25,CAACGGCG,0.207

row,Sequence,PBM E-score
1,CCGGCGAA,0.404
2,ACTGGACA,-0.189
3,CGTATCAG,0.0563
4,AGGACTTC,-0.0413
5,AAGACGCA,-0.074
6,GTCTAAAC,0.0271
7,ATTAGGGA,-0.0669
8,CGGAGCGA,0.415
9,GAAGACAA,-0.0383
10,GCGCGCAA,0.219
11,CCCCGGCC,0.287
12,CAGAGTAG,-0.16
13,AAATCGGT,0.148
14,ATTGAACC,-0.0437
15,AGGCTCCC,-0.0902
16,TCCTCCGA,0.43
17,GCCGGTGA,0.298
18,ACTTTTCC,0.278
19,TCGGAGCA,0.455
20,GTGCTCAA,-0.104
21,AGAAATCG,0.0562
22,AACCGGGG,0.321
23,TAAGAAAA,-0.0396
24,GTATCGGA,0.431
25,TTCCGCAA,0.298

row,Sequence,PBM E-score
1,CCTCCGAA,0.441
2,AGTGGGAT,-0.00431
3,ACGGAGAC,0.39
4,TTCGGAAA,0.419
5,CGATTCCG,0.396
6,CAACTCGG,0.139
7,GCTATCAC,-0.108
8,CCAGGCAC,-0.0214
9,AGTTGCGC,0.233
10,CCTCCGGC,0.448
11,ACCGGCGA,0.379
12,CTGAGTTC,0.0225
13,AATCCACG,0.0023
14,ACCCCCGC,0.266
15,TCCGGGCA,0.406
16,GTATGCGA,-0.0635
17,GGGGGTTA,-0.28
18,AGGCCGGG,0.258
19,CTGTCTGC,-0.222
20,CATTGAGA,-0.119
21,ACCCGGTA,0.161
22,AGCTCCTC,-0.144
23,GCTCCGCC,0.382
24,TACTCGGA,0.342
25,ACGGCCGA,0.246

row,Sequence,PBM E-score
1,CCGGACCA,0.369
2,CCGATTAA,0.333
3,CACCGCCC,0.218
4,ACTCCCGA,0.217
5,AACCACTG,-0.136
6,ATTCCGGC,0.463
7,AGCTAGTA,-0.114
8,CCTTTGAC,-0.121
9,AAATGCCA,-0.131
10,CGGCGGAG,0.461
11,CGCCGGTA,0.352
12,AATTCTCA,-0.13
13,CCATTCAC,-0.042
14,GGACCGGA,0.442
15,GGGACATA,0.0665
16,ACTCCGTA,0.443
17,GCTGGGCA,-0.184
18,ACCTCTGC,-0.209
19,CAAGTATC,-0.152
20,CCGCGGCG,0.364
21,ATGCAGCG,0.0411
22,ACGATGCA,-0.0494
23,GGGACCGA,0.164
24,CCGGAACG,0.411
25,CAGGCTAA,-0.247

row,Sequence,PBM E-score
1,AAATCCGC,0.401
2,CGGCCGGC,0.409
3,TAGGTAAA,-0.0912
4,TCTCCTCA,-0.147
5,AGTCTTTG,-0.289
6,CATCGGGG,0.314
7,GGGAGCAC,0.0245
8,AAGCTCCC,-0.139
9,GATTGCAC,0.0435
10,AAACTCCA,0.176
11,ATAGTGGC,-0.179
12,TGGAGCCA,-0.194
13,AAAGCCTT,-0.162
14,ATCCCGCC,0.297
15,AACTCCCC,0.266
16,CTTCGGCA,0.274
17,ACAGACTC,-0.109
18,ATACCCCA,0.00063
19,CGGATTAG,0.299
